In PubChem BioAssay (NCATS):
Records with an inconclusive call do not appear. A number with no mark means an inactive call. Calls follow the shape of the dose curve; as a rule, active = well fitted cell-killing curve with a large enough effect; inconclusive = small, poorly fitted or top-dose-only effect; inactive = flat fitted curve, though single readings scatter.

assay: qHTS of pediatric cancer cell lines to identify multiple opportunities for drug repurposing: Primary screen for DAOY cells (AID 1347090); conditions: DAOY medulloblastoma viability, CellTiter-Glo luminescence, 48 h; series mostly up to 46 µM; activity change, negative = cytotoxic: at the top concentration; also: nearly all actives have a fitted effect of over 55% in size
Description: Drug repurposing or repositioning has been offered as a strategy for drug development in oncology programs. This approach has special potential for childhood cancers and other rare or orphan diseases, where the expected return on new drug development has been a disincentive to pharmaceuticals.
In this project we exploit the poly-pharmacology of drugs to discover new indications via phenotypic screening of a panel of 19 well-characterized cell lines derived from solid tumors seen in children and adolescents. The goal is to identify approved drugs with previously unrecognized anticancer properties that has the potential to reveal new mechanisms and biological processes involved in carcinogenesis or drug resistance. We employed a titration-based paradigm (quantitative high-throughput screening or qHTS), where all compounds were tested at multiple concentrations for their effect on cell viability. Concentration-response curves (CRCs) were derived directly from the primary screen, and both potency and efficacy values were used to identify compounds with robust bioactivity profiles. We screened the NIH Chemical Genomics Center (NCGC) Pharmaceutical Collection (NPC) and Mechanism Interrogation Plate (MIPE) small molecule collections of approved and investigational compounds against these cell lines; and measured metabolically active cells after 48 hours of compound treatment as a proxy for cell viability.
Assay Submitter: Nathalia J. Martinez, National Center for Advancing Translational Sciences, National Institutes of Health, Rockville, MD, USA; email: natalia.martinez@nih.gov
[1] Shen, M et al. Quantitative high-throughput phenotypic screening of pediatric cancer cell lines identifies multiple opportunities for drug repurposing. Oncotarget 2017 Dec 19;9(4):4758-4772. PMID 29435139.
The cells were obtained from University of North Carolina (UNC), Pediatric Preclinical Testing Program (PPT), and Coriell Institute (CI).
qHTS cell viability assay:
Cells were assayed in growth media at a density of 500-1,000 cells/well. Five microliters of cells were dispensed into 1,536-well, white, solid-bottom, TC-treated plates (Greiner Bio One) using a multidrop dispenser and incubated at 37 degrees C, 5% CO2, under a humidified atmosphere for 5 hours. Twenty-three nanoliters of compounds and controls (neutral control DMSO or positive control bortezomib at final concentration of 2.3 µM) were subsequently transferred by Kalypsys pintool. For primary screens, the MIPE collection was tested at 11-point dilutions (final concentrations range from 0.78 nM to 46 µM) and the NPC collection at 8-point dilutions (final concentrations range from 0.59 nM to 46 µM). Compounds tested in follow-up screens were assayed at 11-point dilutions. Cells were incubated for 48 hours, followed by addition of 3 uL of CellTiter-Glo (Promega). After a 15 min incubation at room temperature, samples were analyzed for luminescence intensity using a ViewLux High-throughput CCD imager equipped with clear filters.

Row | Structure (SMILES) | activity change, negative = cytotoxic
1 | Cc1cccc(OCC(O)CNC(C)(C)C)c1C (stereo not given) | -6.48%
2 | COC(=O)c1cc(Cl)ccc1NS(=O)(=O)C(F)(F)F | -0.459%
3 | Cn1c(=O)c2c(ncn2CC(=O)O)n(C)c1=O | 7.68%
4 | COC(=O)c1cc(Cl)ccc1OC | -1.5%
5 | CC[N+]1(CC)CCC(=C(c2ccccc2)c2ccccc2)C1C (stereo not given) | -2.49%
6 | c1ccc2c(c1)CCc1ccccc1N2 | 8.65%
7 | CC(C)C(C)(C)C(C)(C)C(C)(C)S | 9.56% [at 92.7 µM]
8 | CN1N=C(C(N)=O)CCC1=O | -0.324%
9 | COC(=O)C1=C(C)NC(C)=C(C(=O)OCCc2ccc(N3CCN(C(c4ccccc4)c4ccccc4)CC3)cc2)C1c1cccc([N+](=O)[O-])c1 (stereo not given) | 4.41%
10 | CCCCC(CC)CNC(=O)CC(C)OC(=O)CCC(=O)O (stereo not given) | -6.67%
11 | COc1ccc(/C(C)=C/C(=O)O)c(OC)c1 | 3.12%
12 | O=C1OC2(c3ccccc31)c1cc(I)c(O)c(I)c1Oc1c2cc(I)c(O)c1I | -28.6%
13 | CCOC(=O)CN1CCCC1=O | 7.06%
14 | CCc1cccc2c(CCO)c[nH]c12 | 6.38%
15 | CCn1ccc(NS(=O)(=O)c2ccc(N)cc2)nc1=O | 9.54%
16 | CC(NN)c1ccccc1 (stereo not given) | -6.07% [at 16.1 µM]
17 | CC(C)NC(=O)c1ccc(C=O)cc1 | 2.52%
18 | CCC(=O)O[C@]1(C(=O)COC)[C@@H](C)C[C@H]2[C@@H]3CCC4=CC(=O)C=C[C@]4(C)C3(F)[C@@H](O)C[C@@]21C (stereo not given in full) | 1.41%
19 | CCN1CCCC1CN (stereo not given) | 1.19%
20 | Nc1nc(=O)n([C@@H]2O[C@H](CO)[C@@H](O)[C@@H]2F)cc1I | -7.18%

Row | Structure (SMILES) | activity change, negative = cytotoxic
21 | Cc1cc(CCCOc2c(C)cc(-c3noc(C(F)(F)F)n3)cc2C)on1 | -6.46%
22 | CCN1CCN(C(=O)N[C@@H](C(=O)N[C@@H]2C(=O)N3[C@@H]2SC(C)(C)[C@H]3C(=O)O)c2ccccc2)C(=O)C1=O | 4.33%
23 | Fc1ccc(C(c2ccc(F)cc2)N2CCNCC2)cc1 | 9.67%
24 | CCCCOC(=O)CCCCCCCCC(=O)OCCCC | -1.86%
25 | CN1C(=O)CC(C)(c2ccccc2)C1=O (stereo not given) | -11.9%
26 | C[C@H](CN1CCCC1)C(=O)c1ccc(C(F)(F)F)cc1 | -12.1%
27 | O=C(CCCl)NCCc1ccccc1 | 4.56%
28 | COc1ccc2c(c1)c(CC(=O)OC/C=C(\C)CC/C=C(\C)CCC=C(C)C)c(C)n2C(=O)c1ccc(Cl)cc1 | -4%
29 | O=C(OCC(O)CO)c1ccccc1Nc1ccnc2c(C(F)(F)F)cccc12 (stereo not given) | -16.4%
30 | COc1ccc2cc(C=O)ccc2c1 | 8.26%
31 | CSCC[C@H](NC(=O)[C@H](Cc1c[nH]c2ccccc12)NC(=O)CCNC(=O)OC(C)(C)C)C(=O)N[C@@H](CC(=O)O)C(=O)N[C@@H](Cc1ccccc1)C(N)=O | 12.4%
32 | COc1ccc(CCC(C)=O)cc1 | -0.407%
33 | Cc1cc(O)c2c(O)c3c(O)cccc3cc2c1 | 8.14%
34 | CCOC(=O)NNc1ccc(N(CC)CC(C)O)nn1 (stereo not given) | 1.86%
35 | Cc1ccc(C(C)OC(=O)C2(C)CCC(C(=O)O)C2(C)C)cc1 (stereo not given) | 1.01%
36 | COC(=O)c1ccc(NC(C)=O)cc1OC | -13.7%
37 | COc1ccc2c(c1)CCCC2=O | 9.29%
38 | CC(CC(C#N)(c1ccccc1)C(C)C)N(C)C (stereo not given) | 5.75%
39 | COc1cc(OC)nc(O[C@H](C(=O)O)C(OC)(c2ccccc2)c2ccccc2)n1 | 7.96%
40 | Cc1sccc1Br | -3.14%
